The record followed here is PubChem BioAssay (NCATS).

Inconclusive results are not listed. Active and inactive are the calls of the source. Unless noted, calls follow the shape of the dose curve; as a rule, active = well fitted curve in the direction sought with a large enough effect; inconclusive = small, poorly fitted or top-dose-only effect, or another doubt; inactive = no such curve, though single readings can be large; an effect the other way counts as inactive or inconclusive.

Test [1] deals with Voltage-gated inwardly rectifying potassium channel KCNH2 (Homo sapiens) (UniProt Q12809). Nature of the test: qHTS Assay for Small Molecule Inhibitors of the Human hERG Channel Activity (AID 588834).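 Also: top concentration of the series differs between compounds; lower thallium flux fluorescence means stronger hERG block; nearly all actives have a fitted effect of over 50% in size.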 Conditions: U2OS BacMam hERG, FluxOR thallium flux fluorescence; series mostly up to 46.1 µM. An outline of the steps: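 Measured: FluxOR fluorescence after thallium stimulation in U2OS cells transduced with hERG by baculovirus. Compounds pre-incubated around 10 min; medium Opti-MEM with 2% FCS. AC50 from Hill equation.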

Test [2] concerns the target Luciferin 4-monooxygenase (Photinus pyralis) (UniProt P08659). Nature of the test: Biochemical firefly luciferase enzyme assay for NPC (AID 624030).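 Also: purified P. pyralis luciferase at 10 nM with luciferin and ATP substrate; nearly all actives have a fitted effect of over 70% in size.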 The following applies: purified P. pyralis luciferase, luminescence, 5 min; series mostly up to 58.6 µM. The method, boiled down:
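Direct inhibition of firefly luciferase enzyme (10 nM final, 50 mM Tris Acetate) assessed by luminescence within 5 minutes. Percent activity scaled between DMSO and PTC124 positive control, with concentration-effect curves classified by fit quality and response.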

The nature of test [3]: S16 Schwann cell viability assay (CellTiter-Glo assay) (AID 624031).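 Also: cellular ATP luminescence as a viability measure; nearly all actives have a fitted effect of over 70% in size.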 Conditions: S16 rat Schwann cells viability, 24 h; series mostly up to 57.5 µM. An outline of the steps: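 CellTiter-Glo ATP luminescence counter-screen in untransfected S16 rat Schwann cells, 24h compound exposure at 37 degree Celsius after overnight seeding (500-750 cells/well); response scaled between cell-free wells and DMSO (0% activity), curves classed by r2 and magnitude.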

Test [4] is described as follows: S16 Schwann cell PMP22 intronic element firefly luciferase assay (AID 624032). Also: nearly all actives have a fitted effect of over 30% in size. Also: potency is read from the fitted curve at half-maximal effect. Conditions: S16 rat Schwann cells, PMP22 element FLuc, 24 h; series mostly up to 57.5 µM. The method, boiled down: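 Luciferase reporter of PMP22 intronic-element expression in stably transfected S16 rat Schwann cells, read by ONE-Glo luminescence after 24 h compound exposure at 37 C. Activity scaled between DMSO (0%) and positive-control PTC124; concentration-effect curves quality-classified.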

A short description of test [5]: qHTS of Trypanosoma Brucei Inhibitors: LOPAC Validation (AID 624147). Conditions: purified enzyme assay, luminescence, 45 min; series mostly up to 57.5 µM. The method, boiled down: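 T. brucei PYK with substrate was exposed to pin-transferred compounds across a concentration series, then started with 130 uM ADP (final). After 45 min at room temperature, Kinase-Glo Plus luminescence was read, normalized and curve-fitted.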

The target in test [6] is Glucagon-like peptide 1 receptor (Homo sapiens) (UniProt P43220). Nature of the test: qHTS of GLP-1 Receptor Agonists: LOPAC Validation (AID 624148).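 Also: luminescence from a luciferase reporter switched on by cAMP; higher luminescence signal means agonism.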 The following applies: GLP-1R agonist cell assay; series mostly up to 46.1 µM. The method, boiled down:
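Agonism scored as increased luciferase luminescence driven by cAMP in HEK293 clones carrying GLP-1R. Cells settled 12 hours, received compound for 4-6 hr at 37 deg C, 5% CO2, and were read after 12 min detection reagent at RT.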

Test [7] can be described thus: qHTS of Nrf2 Activators: LOPAC Validation (AID 624149). Conditions: Nrf2/ARE reporter cell assay; series mostly up to 46.1 µM. An outline of the steps:
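Luminescence read-out of ARE-luciferase activation: AREc32_Fluc cells treated with compounds for 24 hr at 37 deg C, then lysed with Steady-Glo for 30 min at room temperature before reading.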

Test [8] in a line: HTS Assay for Allosteric Antagonists of the Human D2 Dopamine Receptor: Hit Validation in HTRF (AID 624455).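 Also: stable D1 dopamine receptor cell line scored for blocking the D1 response.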 Conditions: Cells stably expressing D1 dopamine receptor, inhibition mode; series mostly up to 46.1 µM. The method, boiled down: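 First, antagonism was screened by calcium flux in a force-coupled, inducible Hek293 Trex D2 line challenged with EC80 dopamine. Hits then went into an HTRF assay in cells stably expressing D1, testing inhibition of the D1 response.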

A short description of test [9]: S16 Schwann cell PMP22 intronic element beta-lactamase assay (AID 624044; calls by dose curve; also: nearly all actives have a fitted effect of over 15% in size). Conditions: S16 rat Schwann cells, PMP22 element beta-lactamase FRET, 24 h; series mostly up to 38.3 µM. An outline of the steps: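 Rat S16 Schwann cells with beta-Lac driven by a PMP22 intronic element, compound-treated 24 h at 37 °C. LiveBLAzer FRET B/G read: 460 nm normalized to potassium clavulanate vs DMSO; 535 nm FRET as viability; concentration-effect curves classified.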

Test [10] concerns the target Glutaminase kidney isoform, mitochondrial (Homo sapiens) (UniProt O94925). Nature of the test: qHTS for Inhibitors of Glutaminase (GLS): LOPAC Validation (AID 624146).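 Also: glutamate product detected by oxidase and peroxidase coupled Amplex red fluorescence gain; nearly all actives have a fitted effect of over 60% in size.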 Conditions: glutaminase enzyme activity inhibition; series mostly up to 46.1 µM. The method, boiled down: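 Glutamate formation by hKGA was monitored fluorometrically using coupled glutamate oxidase, HRP and Amplex Red. Substrate was added as 1 mM L-glutamine solution; incubation was 30 min at RT after an initial read.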

Sequence of Voltage-gated inwardly rectifying potassium channel KCNH2 (Homo sapiens) (Q12809 whole entry, looked up): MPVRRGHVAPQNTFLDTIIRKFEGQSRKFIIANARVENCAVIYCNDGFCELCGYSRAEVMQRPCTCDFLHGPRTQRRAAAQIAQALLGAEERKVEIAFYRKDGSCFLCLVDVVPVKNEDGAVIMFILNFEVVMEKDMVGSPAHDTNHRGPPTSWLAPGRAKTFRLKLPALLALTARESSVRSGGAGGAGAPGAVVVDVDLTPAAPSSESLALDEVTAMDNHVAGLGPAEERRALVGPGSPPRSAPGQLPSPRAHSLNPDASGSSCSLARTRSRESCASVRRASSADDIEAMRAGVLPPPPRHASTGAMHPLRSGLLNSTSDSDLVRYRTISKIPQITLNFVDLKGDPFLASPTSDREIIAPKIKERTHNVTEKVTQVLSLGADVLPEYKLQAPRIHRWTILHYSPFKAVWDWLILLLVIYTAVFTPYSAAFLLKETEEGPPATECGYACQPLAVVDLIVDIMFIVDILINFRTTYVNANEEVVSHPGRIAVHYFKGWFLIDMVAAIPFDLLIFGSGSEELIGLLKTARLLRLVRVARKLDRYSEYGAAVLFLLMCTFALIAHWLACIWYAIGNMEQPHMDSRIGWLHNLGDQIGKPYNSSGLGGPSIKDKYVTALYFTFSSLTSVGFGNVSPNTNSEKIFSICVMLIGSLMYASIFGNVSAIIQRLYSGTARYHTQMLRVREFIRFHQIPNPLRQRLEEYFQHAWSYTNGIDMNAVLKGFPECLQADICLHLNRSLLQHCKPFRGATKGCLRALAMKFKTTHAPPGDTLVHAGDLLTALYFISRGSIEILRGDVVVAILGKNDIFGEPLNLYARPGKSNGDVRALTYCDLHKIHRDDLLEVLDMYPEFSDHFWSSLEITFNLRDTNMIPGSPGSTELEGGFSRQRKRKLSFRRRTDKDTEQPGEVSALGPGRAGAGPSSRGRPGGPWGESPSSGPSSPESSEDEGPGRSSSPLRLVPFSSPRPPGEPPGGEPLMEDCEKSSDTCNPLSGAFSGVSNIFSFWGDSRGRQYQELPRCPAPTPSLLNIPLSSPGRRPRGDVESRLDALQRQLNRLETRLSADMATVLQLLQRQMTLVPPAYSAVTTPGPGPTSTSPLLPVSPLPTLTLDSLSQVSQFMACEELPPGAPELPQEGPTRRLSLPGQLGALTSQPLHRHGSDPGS
Sequence of Luciferin 4-monooxygenase (Photinus pyralis) (P08659 whole entry, looked up): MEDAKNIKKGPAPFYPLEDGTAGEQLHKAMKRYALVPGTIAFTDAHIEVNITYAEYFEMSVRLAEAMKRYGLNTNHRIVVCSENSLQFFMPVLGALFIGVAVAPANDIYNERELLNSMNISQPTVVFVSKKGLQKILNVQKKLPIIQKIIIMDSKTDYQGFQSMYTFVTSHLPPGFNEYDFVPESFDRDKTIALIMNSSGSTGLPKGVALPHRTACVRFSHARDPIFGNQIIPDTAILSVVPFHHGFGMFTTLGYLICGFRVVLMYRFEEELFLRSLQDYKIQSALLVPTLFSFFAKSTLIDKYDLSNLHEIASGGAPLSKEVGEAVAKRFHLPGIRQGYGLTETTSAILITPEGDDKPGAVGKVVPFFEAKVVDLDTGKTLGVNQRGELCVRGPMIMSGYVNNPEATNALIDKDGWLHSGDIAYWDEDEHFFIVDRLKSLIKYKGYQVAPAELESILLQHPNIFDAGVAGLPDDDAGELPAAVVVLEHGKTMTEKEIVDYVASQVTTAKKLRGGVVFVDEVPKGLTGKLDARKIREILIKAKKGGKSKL
Sequence of Glucagon-like peptide 1 receptor (Homo sapiens) (P43220 whole entry, looked up): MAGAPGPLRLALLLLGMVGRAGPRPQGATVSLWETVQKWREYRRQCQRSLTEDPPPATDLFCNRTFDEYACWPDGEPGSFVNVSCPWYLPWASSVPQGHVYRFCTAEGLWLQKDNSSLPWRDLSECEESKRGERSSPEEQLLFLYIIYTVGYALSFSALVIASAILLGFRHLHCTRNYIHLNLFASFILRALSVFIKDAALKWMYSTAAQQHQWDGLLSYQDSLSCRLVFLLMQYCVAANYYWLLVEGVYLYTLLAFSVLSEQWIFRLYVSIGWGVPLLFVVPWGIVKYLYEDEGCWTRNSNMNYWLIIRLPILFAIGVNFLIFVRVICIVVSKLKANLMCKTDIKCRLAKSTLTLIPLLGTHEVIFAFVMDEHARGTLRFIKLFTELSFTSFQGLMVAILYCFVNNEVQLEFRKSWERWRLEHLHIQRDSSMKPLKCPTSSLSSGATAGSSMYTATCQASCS
Sequence of Glutaminase kidney isoform, mitochondrial (Homo sapiens) (O94925 whole entry, looked up, canonical isoform): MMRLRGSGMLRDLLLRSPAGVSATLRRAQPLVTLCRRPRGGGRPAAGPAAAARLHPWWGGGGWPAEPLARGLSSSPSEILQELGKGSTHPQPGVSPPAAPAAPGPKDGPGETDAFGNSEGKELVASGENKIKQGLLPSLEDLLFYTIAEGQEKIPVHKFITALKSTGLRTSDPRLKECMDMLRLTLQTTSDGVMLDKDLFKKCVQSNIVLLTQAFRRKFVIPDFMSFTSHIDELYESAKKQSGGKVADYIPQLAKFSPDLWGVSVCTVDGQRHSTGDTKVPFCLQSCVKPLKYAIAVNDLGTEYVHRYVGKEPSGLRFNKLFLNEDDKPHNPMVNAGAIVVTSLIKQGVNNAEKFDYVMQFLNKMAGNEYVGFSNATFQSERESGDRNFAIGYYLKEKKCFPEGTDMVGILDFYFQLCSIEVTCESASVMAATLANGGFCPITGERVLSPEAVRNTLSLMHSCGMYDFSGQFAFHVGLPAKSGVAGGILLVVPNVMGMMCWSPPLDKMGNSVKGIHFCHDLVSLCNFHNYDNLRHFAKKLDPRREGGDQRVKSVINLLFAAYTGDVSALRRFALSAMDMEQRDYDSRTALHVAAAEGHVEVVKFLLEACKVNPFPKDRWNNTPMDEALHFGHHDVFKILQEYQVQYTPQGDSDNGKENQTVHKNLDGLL

As for `O=C1NC(=O)[C@@]2(CCOc3ccc(F)cc32)N1`, the Potency entry in [1], in [2], in [3] and in [4] was “inactive” throughout.

`CCCCCCCCCCCCCCCCCCOCC(O)CO` (configuration not stated): the Potency entry in [1], in [2] and in test [3] was “inactive” in each case.

For `COc1ccc(S(=O)(=O)Nc2nnc(CC(C)C)s2)cc1`, the Potency result in test [1], in test [2] and in [3] was “inactive” in each case.

For `CC(C)(C)C(=O)NCCCC(=O)O`, the Potency result in [1], in [2] and in [3] was “inactive” in each case.

Turning to `Nc1ccc(S(=O)(=O)Nc2ccc(Cl)nn2)cc1`, the Potency entry in [1], in test [2], in test [3] and in test [4] was “inactive” each time.

For `CC1=C(CC(=O)O)c2cc(F)ccc2/C1=C\c1ccc(S(C)=O)cc1` (configuration not stated), the Potency result in [1], in [2] and in test [3] was “inactive” each time. The compound was called inactive in [5], in test [6], in test [7] and in test [8].

On to `O=C(O)c1ccccn1`, for which the Potency result in test [1], in test [2], in test [3] and in test [9] was “inactive” in each case.

Regarding `OCC(O)CN1CCN(c2ccccc2)CC1` (configuration not stated), the Potency entry in [1], in test [2], in test [3] and in test [9] was “inactive” throughout.

For the compound `CCCCN1CCCC[C@H]1C(=O)Nc1c(C)cccc1C`, the Potency entry in test [1], in test [2], in test [4] and in test [9] was “inactive” throughout.

For `Cc1cc(N)c2ccccc2[n+]1CCCCCCCCCC[n+]1c(C)cc(N)c2ccccc21`, the Potency entry in test [1], in test [2] and in [10] was “inactive” in each case. In addition, the Potency in [4] is 3.46 µM (active). The compound was classed as inactive in test [5], in test [6], in [7] and in test [8].

Regarding `O=c1[nH]c(=O)c2[nH]c(=O)[nH]c2[nH]1`, the Potency result in test [1], in test [2] and in test [4] was “inactive” throughout.
